Compounds with a hit are over-represented: about 5.9% of the library has one in this group of screens.
HSF1 activator – HSF-1 activators, primary screen, NIH3T3-HGL cells, MG132 stress, luminescence, single point; activation, % at 9 µM; 300,000 tested, 1.7% active; NIH3T3-HGL HSF-1 luciferase reporter, 8 h; 100% = twice DMSO control signal; AID 504408, 2011;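 active = mean replicate activation of at least 50% with a set share of replicates each reaching 50%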;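 also: 0% = median of the neutral control wells and 100% = twice that signal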
DAX1 inh – DAX1 (NR0B1) inhibitors, primary screen, cell-based, HEK293, Gal4-DAX1, luciferase luminescence. Nuclear receptor subfamily 0 group B member 1 (Homo sapiens), P51843. HEK293 Gal4-DAX1 luciferase reporter. inhibition, % at 6.75 µM. 340,000 tested, 0.99% active. AID 504766, 2011;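 active = inhibition above the mean over all tested compounds plus 3 SD, cut at about 4.2% in these data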;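 also: 0% = DAX1-transfected cells with DMSO and 100% = empty-vector control cells with DMSO; inhibition shows as a rise in luminescence from relieved DAX1 repression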
HSP90 refold inh – HSP90 inhibitors, primary screen, cell lysate, luminescence; AID 1789, 2009; Rabbit reticulocyte lysate, luciferase refolding luminescence, 3 h; inhibition, % at 5.6 µM; 290,000 tested, 0.91% active; Heat shock protein HSP 90 (rabbit reticulocyte lysate; luciferase refolding);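 active = inhibition above the screen-wide mean plus 3 SD, computed separately per campaign, cut at about 16% in these data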;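 also: 0% = DMSO wells and 100% = 60 µM geldanamycin wells; inhibitors lower the luminescence because luciferase stays unfolded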
FXN GAA850 act – FXN promoter activators, primary screen, cell-based, luciferase luminescence, HEK293 lucGAA850. 360,000 tested, 0.56% active. HEK293 lucGAA850 FXN promoter luciferase reporter, 24 h; percent of 10 µM SAHA response. AID 540364, 2011. activation, % at 6 µM;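 active = activation above the average of all compounds screened plus 3 SD, cutoff fixed separately per campaign, cut at about 7.5% in these data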;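 also: 0% = DMSO wells and 100% = 10 µM SAHA wells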
HSF1 inhib – HSF1 inhibitors in luciferase reporter cells, primary screen, cell-based, NIH3T3, luminescence; 300,000 tested, 0.77% active; activity change, negative = inhibition, % at 7.5 µM (by protocol); NIH3T3-HGL HSE-luciferase, MG132-induced, luminescence 8 h; stronger effect = lower value;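 active = more than half of replicate wells show activity change below -50%, luminescence cut by over half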;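 also: luciferase reports HSF-1 transcriptional activity via heat shock element; 0% = median of DMSO wells and -100% = zero luminescence signal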
AHR activator – AHR activators, primary screen, cell-based, luminescence, luciferase reporter, human | AHR-responsive luciferase reporter cells | activation, % at 5 µM | Aryl hydrocarbon receptor (Homo sapiens), P35869 | 320,000 tested, 2.5% active; in the data active = activation above about 47%;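 also: 0% = vehicle wells and 100% = reference agonist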
Target sequence (P35869 whole entry, looked up): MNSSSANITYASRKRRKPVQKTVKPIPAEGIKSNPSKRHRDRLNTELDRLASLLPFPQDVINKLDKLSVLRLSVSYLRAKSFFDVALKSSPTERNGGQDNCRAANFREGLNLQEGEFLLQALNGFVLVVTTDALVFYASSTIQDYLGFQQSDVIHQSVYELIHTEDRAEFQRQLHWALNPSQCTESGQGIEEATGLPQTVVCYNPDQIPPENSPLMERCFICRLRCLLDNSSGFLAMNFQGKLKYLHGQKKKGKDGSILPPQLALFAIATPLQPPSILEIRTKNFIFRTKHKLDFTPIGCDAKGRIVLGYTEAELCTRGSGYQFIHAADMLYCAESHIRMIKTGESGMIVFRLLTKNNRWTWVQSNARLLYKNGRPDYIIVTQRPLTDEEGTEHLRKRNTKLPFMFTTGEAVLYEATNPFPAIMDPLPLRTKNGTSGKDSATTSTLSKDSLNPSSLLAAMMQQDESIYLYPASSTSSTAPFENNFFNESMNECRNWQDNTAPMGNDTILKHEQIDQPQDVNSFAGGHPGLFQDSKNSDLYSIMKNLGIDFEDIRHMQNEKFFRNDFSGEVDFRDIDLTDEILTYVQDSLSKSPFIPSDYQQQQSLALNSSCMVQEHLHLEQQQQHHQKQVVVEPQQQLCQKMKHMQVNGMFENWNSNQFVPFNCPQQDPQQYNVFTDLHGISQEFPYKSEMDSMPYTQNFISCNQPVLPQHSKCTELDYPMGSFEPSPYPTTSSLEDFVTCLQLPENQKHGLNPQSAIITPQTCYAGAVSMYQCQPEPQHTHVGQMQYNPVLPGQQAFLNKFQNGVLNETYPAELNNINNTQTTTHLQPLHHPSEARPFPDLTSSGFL
HSP90 inh confirm – HSP90 inhibitors, confirmation, cell lysate, luminescence | rabbit reticulocyte lysate, luciferase refolding luminescence, 3 h | inhibition, % at 5.9 µM | shares compounds with HSP90 refold inh | 2,300 tested, 64% active | AID 1846, 2009; in the data active = inhibition above about 18%;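 also: 0% = vehicle wells and 100% = reference inhibitor wells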
luciferase ctr – firefly luciferase inhibitors, HSP90 counter-screen, confirmation, artefact control for HSP90 inhibitor project, biochemical, luminescence, triplicate; shares compounds with HSP90 refold inh; purified native firefly luciferase; inhibition, % at 5.9 µM; 2,300 tested, 48% active;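 active = inhibition above the mean inhibition of all tested sample wells plus 3 SD, cut at about 10% in these data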;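 also: 0% = DMSO with luciferase and 100% = wells lacking luciferase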
* hit, by the source's call; ? = inconclusive; . = no result given.

SMILES | HSF1 activator | DAX1 inh | HSP90 refold inh | FXN GAA850 act | HSF1 inhib | AHR activator | HSP90 inh confirm | luciferase ctr
CCOC(=O)c1c(S(=O)(=O)N2CCCC(C(=O)Nc3cccc(C)n3)C2)c(C)n(C)c1C (stereo not given) | 10 | 0 | 21* | 1 | -5 | 1 | 3 | -3
c1ccc(-c2noc(-c3ccc4ccccc4c3)n2)nc1 | -82 | -8 | 78* | -15 | -78* | -18 | 97* | 92*
CCCS(=O)(=O)c1cnc(C2COc3ccccc3O2)nc1N (stereo not given) | -83 | -5 | 93* | -12 | -80* | -8 | 88* | 80*
Cn1c2ccccc2c(=O)n2c(=O)c3ccccc3cc12 | 5 | . | 19* | . | -2 | 39 | 23* | -1
O=C(N/N=C/c1cc(O)ccc1Br)c1cccnc1 | -14 | -5 | 37* | -6 | 0 | 13 | -4 | -8
Cc1nc(-c2nc(-c3c(C(=O)NNC(=O)c4ccc(Cl)cc4)noc3C)cs2)cs1 | 44 | 1 | 0 | 1 | 10 | 0 | . | .
COC(=O)c1ccc(COc2ccc3c(C)c(C)c(=O)oc3c2)o1 | 16 | 0 | 18* | -3 | 18 | 1 | 76* | -17
NNC(=O)Cn1nc(Cc2ccccc2)n(N)c1=O | . | 1 | . | -1 | . | 3 | . | .
CCS(=O)(=O)c1nc(S(=O)(=O)c2ccc(Cl)cc2)c(NCCOC)s1 | 1 | 0 | 2 | -2 | -5 | 1 | . | .
O=C(c1ccc(CSc2nc3ccncc3[nH]2)cc1)N1CCCCCC1 | 13 | -4 | 27* | 2 | 2 | -1 | 51* | 27*
Cc1ccc(-c2cc3c(nn2)-c2ccccc2C3=O)cc1 | -2 | -7 | 28* | -10 | -9 | 5 | 75* | 89*
COc1cccc(/C=C2/SC(=S)N(CCC(=O)N3CCOCC3)C2=O)c1 | 1 | 4 | -4 | 1 | 4 | 2 | . | .
Cc1cc(C(=O)Nc2cnc3ccccc3c2)ccc1[N+](=O)[O-] | 48 | 3 | -4 | 5 | 41 | 5 | . | .
Cn1nc(-c2ccc(Cl)cc2)nc2c(=O)n(C)c(=O)nc1-2 | -94 | . | 95* | . | -95* | -10 | 97* | 90*
Nc1nc(-c2ccc(-c3ccccc3)cc2)cs1 | 28 | 1 | -3 | 4 | 17 | -1 | . | .
Oc1c(C=NCc2ccncc2)sc2ccccc12 | 8 | . | 21* | . | 2 | 28 | -2 | -23
Cn1ncc([N+](=O)[O-])c1C(=O)Nc1ccccc1C(=O)O | 8 | -1 | 0 | 1 | -4 | 1 | . | .
CCn1c(SCC(=O)N2CCC(C)CC2)nc2c([nH]c3ccccc32)c1=O | . | -1 | . | 2 | . | . | . | .
CCOC(=O)N1N=C(c2ccc(OC)cc2)CC1(O)C(F)(F)F (stereo not given) | 29 | 1 | 22* | 3 | 20 | 7 | 39* | 26*
c1ccc2c(c1)[nH]c1c(NCC3CCCO3)ncnc12 (stereo not given) | -3 | -1 | 32* | 0 | -6 | 28 | -7 | -11
CCOC(=O)c1c(C)[nH]c(C(=O)OC(C)C(=O)NC2(C#N)CCCCC2)c1C (stereo not given) | . | 0 | . | 0 | . | . | . | .
NC(=O)CSc1nc(N)c2c3c(sc2n1)CCCCC3 | 8 | 0 | 1 | 4 | 5 | 19 | . | .
CC(C)(C)c1ccc(-c2nc(-c3ccncc3)no2)cc1 | -37 | 2 | 20* | 1 | -27 | -6 | 33* | 32*
CC(C(=O)OCC(=O)c1ccc(Br)cc1)N1C(=O)C2C3CCC(C3)C2C1=O (stereo not given) | 4 | -2 | -1 | 3 | -1 | 3 | . | .
CCOC(=O)CNC(=O)c1cccnc1Oc1ccc(Cl)cc1 | -11 | -1 | 1 | 2 | 0 | 2 | . | .
SMILES | HSF1 activator | DAX1 inh | HSP90 refold inh | FXN GAA850 act | HSF1 inhib | AHR activator | HSP90 inh confirm | luciferase ctr
O=[N+]([O-])c1ccc(/C=C/c2ccc3ccccc3n2)cc1 | ? | -2 | 21* | 1 | 8 | -16 | 66* | 54*
COc1cccc2c1C(=N)c1c(O)c3c(c(O)c1C2=O)CC(O)(C(C)=O)CC3OC1CC(N)C(O)C(C)O1 (stereo not given) | . | -4 | . | -9 | . | . | . | .
Cc1ccc2nc(NC(=O)c3ccco3)sc2c1 | -12 | -4 | 45* | -8 | -10 | -9 | 83* | 79*
C[C@@H]1CN([C@H](C)CO)C(=O)CCCn2cc(nn2)CO[C@H]1CN(C)C(=O)c1cc(-c2ccccc2)on1 | . | 0 | . | 0 | . | . | . | .
CCOC(=O)c1c(N)sc(C(N)=O)c1C | 1 | 0 | 7 | 1 | 1 | 7 | . | .
c1ccc(-c2noc(-c3ccncc3)n2)nc1 | 7 | 1 | 18* | 4 | 0 | 3 | 18* | -4
COC(=O)c1sc(NC(=O)c2oc3ccccc3c2C)nc1C | 9 | 0 | 55* | 3 | 10 | 12 | 35* | -24
COc1ccc(OC)c(NC(=O)Nc2nc(C(N)c3ccccc3Cl)cs2)c1 (stereo not given) | . | . | . | 0 | . | . | . | .
O=c1[nH]c(Nc2ccccc2)cc2ccccc12 | 6 | 1 | 17* | 2 | 1 | 3 | 25* | -1
CCNS(=O)(=O)c1ccc(CCC(=O)Nc2ccc3c(c2)OCO3)cc1 | -29 | -1 | -1 | 2 | -16 | 2 | . | .
O=C(COC(=O)c1ccc(N2CCCC2=O)cc1)c1ccccc1 | 44 | 1 | 18* | 1 | 22 | -1 | 27* | -23
Cc1ccc([C@H]2C[C@@H](n3cc(COC(=O)c4ccccc4)nn3)[C@H](O)CN2C(=O)c2cccs2)cc1 | . | 2 | . | 2 | . | . | . | .
CCOC(=O)N1CCC(=NNc2nc3ccccc3s2)CC1 | 16 | 2 | 26* | 4 | 0 | 28 | 2 | -8
CCN1C(=O)CC(N2CCC(c3nc4ccccc4[nH]3)CC2)C1=O (stereo not given) | 1 | 0 | 23* | 1 | -2 | 0 | 24* | 5
COc1ccc(C(=O)CC(Sc2ccccc2N)c2ccc(OC)cc2)cc1 (stereo not given) | . | 2 | . | 5 | . | . | . | .
CN(C)c1ccc(-c2nc3ccccc3c(=O)[nH]2)cc1 | 20 | -4 | 34* | -2 | -3 | 37 | 68* | 53*
CC(Oc1nc2c(c(=O)n(C)c(=O)n2C)n1C)C1CCCCC1 (stereo not given) | . | 1 | . | 1 | . | . | . | .
